# Source: ChEMBL document CHEMBL3988442, “University of Dundee, Small-Polar-MMV Screening Library” (2021)
# The campaign covered roughly 69,000 compounds. About 950 (1.4%) showed an effect of 50% or more. Shown is part of a subset that was picked to be rich in strong results.
# System: Mycobacterium tuberculosis
# Assay: Cornell M. t heat shock assay; also: in the data most compounds retested in dose-response had high values
# Assay type: functional, organism-based
# Design: dose or concentration left out as unconfirmed
row,Compound,Percent Effect
1,CN1[C@H]2CC[C@@H]1CN(C(=O)c1ccc(-c3ccccc3)[nH]1)CC2,5.823%
2,CCc1cc(NC2CCN(S(C)(=O)=O)CC2)n2nc(C)c(C)c2n1,105.8%
3,CC(C)c1noc(CS(=O)(=O)CC(=O)NCCOc2ccccc2)n1,41.58%
4,Cc1nc(C)n(CC2CCCN(c3ncnc4ccsc34)C2)n1 (stereo not drawn),56.12%
5,CCN1CCN(CCCNC(=O)c2cc3ccc(C)cc3nc2C)CC1,-11.33%
6,CCC(C)Oc1ccc(CNCCNC(C)=O)cc1Cl (stereo not drawn),-0.254%
7,NC(=O)CN1CCC(c2csc(Nc3cnccn3)n2)CC1,-13.81%
8,CSc1ccc(CN(CCO)Cc2nccn2C)cc1,-17.8%
9,COC1COC2(CCN(Cc3ccc(Cl)cc3)CC2)C1.O=C(O)C(F)(F)F (stereo not drawn),-23.85%
10,COc1ccc(-c2cc3cccn(CC(=O)N4CCOCC4)c-3n2)cc1,-34.2%
11,Cc1cncc(C(=O)N2C[C@@H]3CN(S(C)(=O)=O)CCO[C@@H]3C2)c1.O=C(O)C(F)(F)F,15.78%
12,CC(C)N(C)Cc1nnn2c1CN(Cc1cccnc1)CCC2.O=C(O)C(F)(F)F.O=C(O)C(F)(F)F.O=C(O)C(F)(F)F,-0.7766%
13,O=C(O)C(F)(F)F.O=C1COC2(CCN(Cc3ccco3)CC2)CN1,-45.46%
14,O=C(CN1C[C@H]2CC[C@@H]1CN(Cc1ccccn1)C2)Nc1ccccc1,12.62%
15,Cc1ccc2[nH]c(CN(C)Cc3n[nH]c4c3CCC4)nc2c1,98.03%
16,CN(C)CCNC(=O)c1cc(-c2cnc(N3CCCC3)nc2)cn1C.O=C(O)C(F)(F)F,-14.58%
17,Cc1ccc(C(=O)N2CC(=O)N(Cc3cccs3)CC(O)C2)cc1 (stereo not drawn),58.25%
18,COc1cccc(CNCc2ccc(F)cc2Cl)c1O,10.28%
19,CC(C)c1nc(CNC2CCCN(c3cccnn3)C2)no1 (stereo not drawn),-11.29%
20,COc1ccc(CC(=O)NCC(O)c2sccc2C)cc1OC (stereo not drawn),0.2606%
21,CC(C)(C)c1cc(CN2C[C@H]3CC[C@@H]2CN(Cc2ccccn2)C3)n[nH]1,99.23%
22,CN(C)C(=O)CCCNc1ncc2c(n1)CCN2c1ccccc1,14.48%

row,Compound,Percent Effect
1,CCN1CCC(N2CCC(C(=O)N(C)C)CC2)CC1.O=C(O)C(F)(F)F.O=C(O)C(F)(F)F,2.155%
2,CC(C)(C)c1cc(NC(=O)CN2CCCCC2Cn2cncn2)on1 (stereo not drawn),-1.6%
3,CN(CC1CCN(c2ccccc2)C1)c1ccc(Cn2ccnc2)cn1 (stereo not drawn),105.3%
4,CCOc1cc(C)nc(N2CCN(C(=O)c3cc(C)on3)CC2)n1,-16.01%
5,COCCN1C[C@@H]2[C@@H](OC)CCN(Cc3ccsc3)[C@@H]2C1.O=C(O)C(F)(F)F.O=C(O)C(F)(F)F,-56.24%
6,O=C(O)C(F)(F)F.c1cnc(N2CCC3(CC2)CN(CC2CC2)c2ccccc23)nc1,54.56%
7,Cc1cnc(NC(=O)c2csc(NCC(C)C)n2)s1,103.8%
8,Oc1cc(C2CCCCN2Cc2ccsc2)nc(-c2ccncc2)n1 (stereo not drawn),-9.132%
9,CC1Cc2cc(-c3cncn3CC(=O)NC(C)(C)C)ccc2N1C.Cl (stereo not drawn),-7.03%
10,Cc1ccc2c(c1)CCC2NCc1c(C)nn(C)c1N1CCOCC1.Cl (stereo not drawn),-16.61%
11,CN1CCN(C(=O)CCc2cccnc2)c2ccc(F)cc21,15.62%
12,CCN1CCc2nc(N3CCOCC3)nc(NC(C)C)c2C1,8.22%
13,CCOCC1c2c(ncn2C)CCN1C(=O)c1cnc(C)cn1.O=C(O)C(F)(F)F (stereo not drawn),18.53%
14,CN(C)S(=O)(=O)c1ccc(-c2nc(C#N)c(NC3CC3)o2)o1,78.01%
15,CC(=O)N1CCC[C@@H](NCc2ccc(F)cc2)[C@@H]1c1ccc(C)s1,15.69%
16,CS(=O)(=O)N1CCN(c2ccc3ccc(C(=O)NC4CC4)cn23)CC1,20.39%
17,CN(C)c1nc2c(c(N(C)Cc3n[nH]c4c3CCCCC4)n1)CCNC2,76.86%
18,NC(=O)NC(=O)CCN1CCCN(c2nccs2)CC1,91.9%
19,O=C(NCCOCCO)c1cccnc1Oc1ccc(Cl)cc1,43.92%
20,Cc1nc(CN2CCc3nc(N4CCCC4)nc(NC(C)C)c3C2)cs1,104.3%
21,Cn1cc(C2CC(=O)NC23CCN(Cc2ccncc2)CC3)cn1.O=C(O)C(F)(F)F.O=C(O)C(F)(F)F (stereo not drawn),-12.84%
22,CC1CN(C)CCN1C(=O)c1cnc2c(cnn2C2CCCC2)c1 (stereo not drawn),-19.82%

row,Compound,Percent Effect
1,Cc1ccc(CN2CC[C@@H]3OCCN(Cc4ccncc4)[C@H]3CC2)s1.O=C(O)C(F)(F)F.O=C(O)C(F)(F)F.O=C(O)C(F)(F)F,43.06%
2,CN1CCOCC2(CCCN(C(=O)c3ccc(-n4cccc4)cc3)C2)C1.O=C(O)C(F)(F)F (stereo not drawn),-38%
3,COc1cc(CN(CCCN(C)C)Cc2ccccn2)cc2c1OCO2.O=C(O)CC(O)(CC(=O)O)C(=O)O,-27.2%
4,O=S1(=O)C[C@@H]2[C@H](C1)N(Cc1cc(Cl)cc(Cl)c1)CCN2CC1CC1,99.37%
5,Cc1ncc2c(n1)CCCC2NC(=O)c1cnn(Cc2ccccc2)c1 (stereo not drawn),-15.56%
6,Cn1ncc2c(=O)[nH]c(CN3CCCC3c3ccsc3)nc21 (stereo not drawn),-12.54%
7,O=C(O)C(F)(F)F.O=C(O)C(F)(F)F.c1cncc(N2CCCC3(CN(Cc4cccs4)CCO3)C2)c1 (stereo not drawn),-18.25%
8,O=C(NCc1ccccn1)[C@@]12CCO[C@@H]1CCN(Cc1ccccn1)C2.O=C(O)C(F)(F)F.O=C(O)C(F)(F)F.O=C(O)C(F)(F)F,19.83%
9,Cc1ccc(N2CCC3(CCN(C(=O)c4ccccn4)CC3)CC2)nn1.O=C(O)C(F)(F)F.O=C(O)C(F)(F)F,-19.27%
10,CCCN1C[C@H]2CC[C@@H]1CN(Cc1ccc(-n3cccn3)cc1)C2,105.3%
11,COCC1Cn2nnc(-c3cnn(C)c3)c2CN1Cc1cccs1.O=C(O)C(F)(F)F (stereo not drawn),17.22%
12,CCOC1COC2(CCN(Cc3ccc(C)cc3)CC2)C1.O=C(O)C(F)(F)F (stereo not drawn),-2.769%
13,CCN(CC)CCn1c(=O)oc2ccccc21.Cl,76.75%
14,CCN1CCN(C(=O)Cn2nc(C(F)(F)F)c(Br)c2C2CC2)CC1,-4.049%
15,Cc1cnn(CC2CN(CCCS(C)(=O)=O)CCO2)c1 (stereo not drawn),7.266%
16,Cc1nc(C(C)(C)NC(=O)Nc2ccc(C#N)cc2)no1,-15.18%
17,O=C(O)C(F)(F)F.O=C(O)C(F)(F)F.c1csc(CN2C[C@@H]3COC[C@]3(COCc3ccncc3)C2)c1,-17.61%
18,O=C1CCNc2ccc(F)cc2CN1Cc1ccco1,32.83%
19,CCOC1CC2(CCN(C(=O)COC)CC2)c2cc(C)ccc21 (stereo not drawn),-4.26%
20,OC1(c2ccccc2F)CCN(Cc2ccccc2N2CCCC2)CC1,-5.486%
21,CC1CN(Cc2nccn2C)CCN1c1ccc2nncn2n1 (stereo not drawn),-15.38%
22,CNC(=O)CN1CCOCC2(CN(CCC(F)(F)F)CCO2)C1.O=C(O)C(F)(F)F.O=C(O)C(F)(F)F (stereo not drawn),-25.1%

row,Compound,Percent Effect
1,CCc1cc(NCCNc2ccncc2C)n2nc(C)c(C)c2n1,10.67%
2,CCCC1CN(CC(C)C)C(=O)c2cccnc2O1 (stereo not drawn),-5.035%
3,O=C(O)C(F)(F)F.O=C1CC[C@H]2[C@@H](CCN2Cc2ccco2)N1,9.652%
4,Oc1cc(-c2nccs2)nc(C2CCN(Cc3cccs3)CC2)n1,15.4%
5,Cc1nc(C)c2c(n1)CCN(Cc1ccco1)CC2,1.706%
6,c1ccc(-c2nc3c(c(NCc4nnc5n4CCC5)n2)CCNC3)cc1,-1.823%
7,CCCc1cc(=O)[nH]c(SCc2ccccn2)n1,69.86%
8,CN(C)c1ccc(NC(=O)NCC2CCOC2)cn1 (stereo not drawn),74.68%
9,O=C(c1ccccc1)N1CC[C@H]2C[C@@H](c3nnc(C4CC4)o3)O[C@@H]2C1,48.55%
10,Cc1nc(C)n(CC2CCCN(CC(=O)Nc3nncs3)C2)n1 (stereo not drawn),11.86%
11,CCc1ccc(CN2CCCn3c(nc(Cn4ccnc4)cc3=O)C2)o1.O=C(O)C(F)(F)F.O=C(O)C(F)(F)F,-19.48%
12,NC1(c2nc(-c3cccs3)cc(=O)[nH]2)CCCCC1,-38.51%
13,Cc1cc(C(=O)NCC2OCCc3cn(CC4CC4)nc32)c(C)[nH]1 (stereo not drawn),105.1%
14,CN1CCC(c2nc3ccc(-c4cccc(F)c4)cn3n2)CC1.O=C(O)C(F)(F)F,3.867%
15,O=C(Nc1ccccc1)[C@H]1C[C@@H]2CN(S(=O)(=O)C3CC3)C[C@H]1O2,2.732%
16,Cc1cc(CCC(=O)N(C)C)nc(C2CCCCN2)n1.Cl.Cl (stereo not drawn),-7.222%
17,Cc1nc(CNCc2cccc(OC34CCCN(CC3)C4)c2)n[nH]1 (stereo not drawn),-9.099%
18,CC(CS(C)(=O)=O)NCc1cc(Cl)ccc1F (stereo not drawn),-12.53%
19,Cc1ccc2nc(C3CCCN3Cc3csc(C)n3)[nH]c2c1 (stereo not drawn),87.71%
20,Cc1ccc(CN2CCC(O)(Cn3nc(-c4cccs4)oc3=O)CC2)o1.O=C(O)CC(O)(CC(=O)O)C(=O)O,5.66%
21,CC(C)(C)C(=O)N1CC(=O)N(Cc2ccco2)CC(O)C1 (stereo not drawn),52.39%
22,FC(F)(F)c1ccc2nc([C@H]3CCN(C4CCOCC4)C3)[nH]c2c1,5.789%
